This is an account of results in PubChem BioAssay (NCATS).

Records with an inconclusive call do not appear. Where a call stands in place of a potency, no number is given. A number with no mark means an inactive call. Active and inactive are the calls of the source. Calls follow the shape of the dose curve; as a rule, active = well fitted inhibition curve with a large enough effect; inconclusive = small, poorly fitted or top-dose-only effect; inactive = flat fitted curve, though single readings scatter.

This experiment has as its target Calcium and integrin-binding protein 1 (Homo sapiens) (UniProt Q99828). The experiment can be described thus: Primary qHTS for Identification of Calcium Integrin Binding Protein 1 (CIB1) Competitor (AID 1508620). Also: top concentration of the series differs between compounds. The gist of the method: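 Fluorescence polarization competition: GST-tagged CIB1 (1 uM final) preincubated with compound 15 min at room temperature, then FITC-labelled alphaIIb peptide (100 nM final) added. After 15 min at room temperature, polarization read at Ex 480/Em 540.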
For orientation: In qHTS, concentration-response curves come from the screen itself.

Calcium and integrin-binding protein 1 (Homo sapiens), sequence (Q99828 whole entry, looked up): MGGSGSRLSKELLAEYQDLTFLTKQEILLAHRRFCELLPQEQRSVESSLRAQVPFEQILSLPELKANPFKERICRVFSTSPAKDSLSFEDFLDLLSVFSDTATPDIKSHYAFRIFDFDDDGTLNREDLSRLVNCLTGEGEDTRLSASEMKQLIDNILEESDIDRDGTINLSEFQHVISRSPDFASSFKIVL

With `Cc1ccc(NC(=O)c2ccc(CN3CCNCC3)cc2)cc1Nc1nccc(-c2cccnc2)n1`, the Potency result was “inactive”.
Consider `COc1c2c(nc3occc13)C(CC=C(C)C)(OC)C(O)CC2` (centres undefined), for which the Potency entry is “inactive”.
On the same count and under the same terms, the result for `C[C@@H](N[C@H]1CCCC[C@@H]1NC(=O)c1ccc(Cl)cc1)c1cccc2ccccc12` reads “inactive”; that for `CC(=O)C1(C)CCC2C3C=C(C)C4=CC(=O)CCC4(C)C3CCC21C` (centres undefined), “inactive”; that for `CC(=O)OC1C(=O)C2C3OCC4=C3[C@@](C)(CC[C@@H]4O)CC[C@]2(C)[C@H]1C(C)C` (some centres undefined), “inactive”.
The same measure, in the same setting: the result for `CC(C)C(C)C(O)C1CC23CC(=O)C4(O)C(=C2CCC3C1C)C=CC1(O)CC(O)CCC14C` (centres undefined) reads “inactive”; that for `CC(C)(O)C1CC(=O)C2(C)C(CCC3(C)C(c4ccoc4)OC(=O)C4OC432)C12CCC(=O)OC2` (centres undefined), “inactive”; that for `C=CCC1=C[C@]2(OC)[C@H](C)[C@@H](c3ccc4c(c3)OCO4)O[C@]2(OC)CC1=O`, “inactive”.
Take `COc1ccc(CCN(C)CCCOc2nsc(-c3ccccc3)n2)cc1OC`: the Potency entry is “inactive”.
Regarding `C=C1C(=O)O[C@@H]2/C=C(\CO)CC/C=C(/C=O)C[C@H](O)[C@@H]12`, the Potency result is “inactive”.
In the case of `COC(=O)c1ccnc(-c2cc(C(=O)Nc3ccc(C4(N)CC4)cc3)ccn2)c1`, the Potency entry was “inactive”.
The same measure, in the same setting: the result for `Fc1ccc(-c2nc(C3CCNCC3)sc2-c2ccnc(NC3CC3)n2)cc1` reads “inactive”.
With `CC(=O)O[C@H]1CC(C)(C)CC2[C@]13CO[C@@]21CCC2[C@@]4(C)CC[C@H](O[C@@H]5OC[C@H](O[C@@H]6O[C@H](CO)[C@@H](O)[C@H](O)[C@H]6O[C@@H]6OC[C@@H](O[C@@H]7O[C@H](CO)[C@@H](O)[C@H](O)[C@H]7O)[C@H](O)[C@H]6O)[C@H](O)[C@H]5O[C@@H]5O[C@H](CO)[C@@H](O)[C@H](O)[C@H]5O)[C@@](C)(CO)C4CC[C@@]2(C)[C@]1(C)C[C@H]3O` (some centres undefined), the activity change, negative = inhibition is 3.35% [at 12.4 µM].
`CC1(C)CCC(C)(C)c2cc(C#Cc3ccc(C(=O)O)cc3)ccc21`: the Potency result is “inactive”.
